Our source for the outcome and AC50 values is PubChem BioAssay (EPA / NIEHS).

The structures appear in SMILES notation. Activity calls are given as the source filed them. Rule for the calls: active = hit-call score of the fitted dose curve at least 0.9, where 1 is the maximum; inactive = score below 0.9.

Common to all, as to details: mRNA level, 48 h; actives raise or lower the signal
Read-out in assay [1]: Apoptosis regulator Bcl-2 (Homo sapiens) (UniProt P10415)
Nature of the assay: LTEA_HepaRG_BCL2: Life Technologies and Expression Analysis (LTEA) Assay for Bcl-2 gene using HepaRG (AID 2283475). An outline of the steps: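 Differentiated human HepaRG cells in serum-free induction medium exposed 48 h, in duplicate, to 8-point half-log series from 100 uM in 0.5% DMSO. BCL2 mRNA by qRT-PCR (TaqMan/Fluidigm), normalized to ACTB, GAPDH, POLR2A; bidirectional fit against DMSO.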

Read-out in assay [2]: Bcl-2 (BID) gene, BID (gene 637)
As to the kind of experiment: LTEA_HepaRG_BID: Life Technologies and Expression Analysis (LTEA) Assay for Bcl-2 (BID) gene using HepaRG (AID 2283476). An outline of the steps:
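Gene expression by qRT-PCR in HepaRG cells after 48 h exposure, duplicate wells, eight half-log concentrations topping at 100 uM in 0.5% DMSO. Normalized to ACTB, GAPDH, POLR2A; bidirectional fitting relative to DMSO.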

Read-out in assay [3]: Caspase-3 (Homo sapiens) (UniProt P42574)
As to the kind of experiment: LTEA_HepaRG_CASP3: Life Technologies and Expression Analysis (LTEA) Assay for cysteine-aspartic acid protease (CASP3) using HepaRG (AID 2283477). The essentials: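 Differentiated HepaRG cells, plated 48 h, were treated in duplicate in serum-free induction medium for 48 h with eight half-log concentrations up to 100 uM in 0.5% DMSO. CASP3 mRNA measured by qRT-PCR, normalized to ACTB, GAPDH, POLR2A.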

Read-out in assay [4]: Cytochrome P450 (CYP1A2), CYP1A2 (gene 1544)
Nature of the assay: LTEA_HepaRG_CYP1A2: Life Technologies and Expression Analysis (LTEA) Assay for Cytochrome P450 (CYP1A2) using HepaRG (AID 2283479). An outline of the steps: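 Differentiated human HepaRG cells in serum-free induction medium exposed 48 hours in duplicate to 8 half-log concentrations from 100 uM, 0.5% DMSO. CYP1A2 mRNA quantified by qRT-PCR, normalized to ACTB, GAPDH and POLR2A; bidirectional fitting versus DMSO.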

Read-out in assay [5]: cysteine-aspartic acid protease (CASP8), CASP8 (gene 841)
As to the kind of experiment: LTEA_HepaRG_CASP8: Life Technologies and Expression Analysis (LTEA) Assay for cysteine-aspartic acid protease (CASP8) using HepaRG (AID 2283480). The essentials: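 HepaRG, 48 h exposure, duplicate wells; 8 conc, half-log from 100 uM, 0.5% DMSO. Serum-free induction medium. CASP8 mRNA by TaqMan qRT-PCR, norm. ACTB/GAPDH/POLR2A; gain/loss fitted vs DMSO.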

Read-out in assay [6]: Cytochrome P450 (CYP2B6), CYP2B6 (gene 1555)
As to the kind of experiment: LTEA_HepaRG_CYP2B6: Life Technologies and Expression Analysis (LTEA) Assay for Cytochrome P450 (CYP2B6) using HepaRG (AID 2283481). The essentials:
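Differentiated human HepaRG cells in serum-free induction medium, dosed in duplicate for 48 h over 8 half-log concentrations topping at 100 uM (0.5% DMSO). CYP2B6 mRNA measured by TaqMan qRT-PCR, normalized to ACTB, GAPDH, POLR2A; bidirectional fit versus DMSO.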

Read-out in assay [7]: Cytochrome P450 2C19 (Homo sapiens) (UniProt P33261)
As to the kind of experiment: LTEA_HepaRG_CYP2C19: Life Technologies and Expression Analysis (LTEA) Assay for CYP2C19 using HepaRG (AID 2283482). An outline of the steps: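 Differentiated HepaRG cells in serum-free induction medium exposed 48 h in duplicate, 8 concentrations from 100 uM by half-log steps in 0.5% DMSO. CYP2C19 mRNA measured by TaqMan qRT-PCR, normalized to ACTB, GAPDH, POLR2A. Bidirectional fit versus DMSO.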

Read-out in assay [8]: CYP2C8 (gene 1558)
Nature of the assay: LTEA_HepaRG_CYP2C8: Life Technologies and Expression Analysis (LTEA) Assay for CYP2C8 using HepaRG (AID 2283483). The essentials: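 CYP2C8 mRNA induction or loss, by qRT-PCR normalized to ACTB/GAPDH/POLR2A, is read in HepaRG cells after 48 h treatment. Concentrations run from 100 uM down in half-log dilutions, with 0.5% DMSO as vehicle and baseline.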

Read-out in assay [9]: CYP2C9 (gene 1559)
Nature of the assay: LTEA_HepaRG_CYP2C9: Life Technologies and Expression Analysis (LTEA) Assay for CYP2C9 using HepaRG (AID 2283484). An outline of the steps:
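Cells plated 48 h, switched to serum-free induction medium, then treated in duplicate for 48 h at eight concentrations (max 100 uM, 0.5% DMSO). RNA then analysed by qRT-PCR for CYP2C9; curves fitted in both directions relative to DMSO.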

Read-out in assay [10]: CYP2E1 (gene 1571)
Nature of the assay: LTEA_HepaRG_CYP2E1: Life Technologies and Expression Analysis (LTEA) Assay for CYP2E1 using HepaRG (AID 2283485). An outline of the steps:
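HepaRG cells, plated 48 h, then exposed 48 h in serum-free induction medium to eight half-log concentrations from 100 uM in 0.5% DMSO, duplicate. CYP2E1 mRNA by qRT-PCR, normalized to ACTB/GAPDH/POLR2A; bidirectional fit versus DMSO.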

Read-out in assay [11]: CYP4A11 (gene 1579)
As to the kind of experiment: LTEA_HepaRG_CYP4A11: Life Technologies and Expression Analysis (LTEA) Assay for CYP4A11 using HepaRG (AID 2283486). An outline of the steps:
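Differentiated HepaRG cells, 48 h after plating, exposed in duplicate for 48 h to 8 half-log concentrations up to 100 uM in 0.5% DMSO in serum-free induction medium. CYP4A11 mRNA measured by TaqMan qRT-PCR, normalized to ACTB, GAPDH and POLR2A.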

Read-out in assay [12]: Cytochrome P450 3A4 (Homo sapiens) (UniProt P08684)
Nature of the assay: LTEA_HepaRG_CYP3A4: Life Technologies and Expression Analysis (LTEA) Assay for CYP3A4 using HepaRG (AID 2283487). An outline of the steps: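 Differentiated HepaRG cells, plated 48 h, then dosed 48 h in serum-free induction medium with 0.5% DMSO, 8 half-log concentrations up to 100 uM, duplicate. CYP3A4 mRNA by qRT-PCR, normalized to ACTB/GAPDH/POLR2A; bidirectional fit versus DMSO.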

Read-out in assay [13]: DNA damage-inducible transcript 3 (DDIT3), DDIT3 (gene 1649)
Nature of the assay: LTEA_HepaRG_DDIT3: Life Technologies and Expression Analysis (LTEA) Assay for DNA damage-inducible transcript 3 (DDIT3) using HepaRG (AID 2283488). The essentials:
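HepaRG cells, 48 h after plating, exposed 48 h in serum-free induction medium to 8 half-log concentrations up to 100 uM in 0.5% DMSO, in duplicate. DDIT3 mRNA measured by TaqMan qRT-PCR, normalized to ACTB, GAPDH and POLR2A. Fitted bidirectionally against DMSO.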

Read-out in assay [14]: Pro-epidermal growth factor (Homo sapiens) (UniProt P01133)
Nature of the assay: LTEA_HepaRG_EGF: Life Technologies and Expression Analysis (LTEA) Assay for Epidermal growth factor (EGF) using HepaRG (AID 2283489). An outline of the steps:
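HepaRG cells (~100,000/well, 48 h pre-culture) exposed in duplicate for 48 h in serum-free induction medium to 8 half-log concentrations up to 100 uM in 0.5% DMSO. EGF mRNA by qRT-PCR, normalized to ACTB/GAPDH/POLR2A; bidirectional fit versus DMSO.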

Read-out in assay [15]: Early growth response protein 1 (EGR1) transcription factor, EGR1 (gene 1958)
Nature of the assay: LTEA_HepaRG_EGR1: Life Technologies and Expression Analysis (LTEA) Assay for Early growth response protein 1 (EGR1) transcription factor using HepaRG (AID 2283490). The essentials: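 Read-out is EGR1 mRNA level by qRT-PCR, normalized to three housekeeping genes and analysed for gain or loss of signal against 0.5% DMSO. Source cells: human HepaRG, treated 48 h at up to 100 uM in half-log dilutions.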

Read-out in assay [16]: Cytochrome P450 3A7 (Homo sapiens) (UniProt P24462)
As to the kind of experiment: LTEA_HepaRG_CYP3A7: Life Technologies and Expression Analysis (LTEA) Assay for CYP3A7 using HepaRG (AID 2283492). The essentials:
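Differentiated HepaRG cells in serum-free induction medium exposed 48 h in duplicate to 8-point half-log series from 100 uM top in 0.5% DMSO. CYP3A7 mRNA by qRT-PCR, normalized to ACTB/GAPDH/POLR2A, bidirectional fit versus DMSO.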

Read-out in assay [17]: CYP3A5 (gene 1577)
As to the kind of experiment: LTEA_HepaRG_CYP3A5: Life Technologies and Expression Analysis (LTEA) Assay for CYP3A5 using HepaRG (AID 2283493). The essentials: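 HepaRG cells, plated 48 h then in serum-free induction medium, dosed in duplicate for 48 h with eight half-log concentrations up to 100 uM in 0.5% DMSO. Gene mRNA by Fluidigm TaqMan qRT-PCR, normalized to ACTB, GAPDH, POLR2A.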

Read-out in assay [18]: Fatty Acid-Binding Protein 1 (FABP1), FABP1 (gene 2168)
Nature of the assay: LTEA_HepaRG_FABP1: Life Technologies and Expression Analysis (LTEA) Assay for Fatty Acid-Binding Protein 1 (FABP1) using HepaRG (AID 2283494). An outline of the steps: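 HepaRG, 48 h post-plating switched to serum-free induction medium, then dosed 48 h (duplicate, 8 pts, ≤100 uM, 0.5% DMSO). RNA → Fluidigm TaqMan qRT-PCR, FABP1 normed to ACTB/GAPDH/POLR2A. Bidirectional curve fit vs DMSO.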

Read-out in assay [19]: Ezrin (EZR), EZR (gene 7430)
As to the kind of experiment: LTEA_HepaRG_EZR: Life Technologies and Expression Analysis (LTEA) Assay for Ezrin (EZR) using HepaRG (AID 2283491). An outline of the steps:
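EZR transcript levels came from Fluidigm qRT-PCR and were normalized to three housekeeping genes after 48 h chemical exposure of HepaRG cells. Dosing used an 8-point half-log series with a 100 uM top concentration in 0.5% DMSO, tested in duplicate; both directions were fitted versus vehicle.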

Usually AC50 stands for the concentration giving half of the maximal activity seen.

Caspase-3 (Homo sapiens), sequence (P42574 whole entry, looked up): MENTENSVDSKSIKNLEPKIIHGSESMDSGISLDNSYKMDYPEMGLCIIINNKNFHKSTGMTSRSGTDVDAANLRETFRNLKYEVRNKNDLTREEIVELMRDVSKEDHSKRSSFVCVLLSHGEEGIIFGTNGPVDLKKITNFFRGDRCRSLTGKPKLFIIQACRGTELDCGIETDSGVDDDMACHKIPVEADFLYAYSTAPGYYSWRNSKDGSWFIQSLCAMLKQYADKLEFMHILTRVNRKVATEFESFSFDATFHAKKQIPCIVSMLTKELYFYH
Cytochrome P450 2C19 (Homo sapiens), sequence (P33261 whole entry, looked up): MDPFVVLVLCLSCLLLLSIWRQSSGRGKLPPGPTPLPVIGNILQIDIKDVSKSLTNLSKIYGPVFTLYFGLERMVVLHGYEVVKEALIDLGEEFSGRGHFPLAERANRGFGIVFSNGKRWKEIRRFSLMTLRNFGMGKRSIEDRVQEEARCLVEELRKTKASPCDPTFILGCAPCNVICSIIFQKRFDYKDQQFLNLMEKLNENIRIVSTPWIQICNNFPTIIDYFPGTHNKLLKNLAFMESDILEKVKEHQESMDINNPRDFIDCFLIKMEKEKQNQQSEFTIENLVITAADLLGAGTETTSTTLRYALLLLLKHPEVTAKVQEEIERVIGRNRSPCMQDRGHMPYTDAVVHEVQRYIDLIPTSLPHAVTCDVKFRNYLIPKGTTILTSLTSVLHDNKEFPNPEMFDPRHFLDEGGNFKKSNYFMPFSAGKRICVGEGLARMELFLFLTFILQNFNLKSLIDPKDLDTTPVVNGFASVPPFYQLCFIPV
Apoptosis regulator Bcl-2 (Homo sapiens), sequence (P10415 whole entry, looked up): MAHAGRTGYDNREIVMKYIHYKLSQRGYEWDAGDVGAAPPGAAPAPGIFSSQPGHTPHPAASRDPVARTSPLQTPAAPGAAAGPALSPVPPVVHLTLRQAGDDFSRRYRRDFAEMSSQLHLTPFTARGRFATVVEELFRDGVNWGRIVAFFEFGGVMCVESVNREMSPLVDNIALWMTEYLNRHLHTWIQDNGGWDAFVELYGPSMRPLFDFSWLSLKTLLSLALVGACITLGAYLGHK
Cytochrome P450 3A4 (Homo sapiens), sequence (P08684 whole entry, looked up): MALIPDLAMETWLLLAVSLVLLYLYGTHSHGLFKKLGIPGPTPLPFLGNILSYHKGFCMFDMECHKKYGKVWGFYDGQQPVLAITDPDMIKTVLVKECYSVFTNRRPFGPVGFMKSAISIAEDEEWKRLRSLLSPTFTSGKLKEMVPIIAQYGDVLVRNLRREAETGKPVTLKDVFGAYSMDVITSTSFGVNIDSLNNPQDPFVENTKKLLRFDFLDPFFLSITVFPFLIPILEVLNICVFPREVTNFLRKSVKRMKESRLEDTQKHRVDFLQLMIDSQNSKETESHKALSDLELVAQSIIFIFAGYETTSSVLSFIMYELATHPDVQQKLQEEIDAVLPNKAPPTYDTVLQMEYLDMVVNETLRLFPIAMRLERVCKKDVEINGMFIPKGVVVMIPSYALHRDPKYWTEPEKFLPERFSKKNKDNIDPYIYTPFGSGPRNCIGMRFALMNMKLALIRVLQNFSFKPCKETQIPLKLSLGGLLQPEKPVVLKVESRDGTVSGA
Cytochrome P450 3A7 (Homo sapiens), sequence (P24462 whole entry, looked up): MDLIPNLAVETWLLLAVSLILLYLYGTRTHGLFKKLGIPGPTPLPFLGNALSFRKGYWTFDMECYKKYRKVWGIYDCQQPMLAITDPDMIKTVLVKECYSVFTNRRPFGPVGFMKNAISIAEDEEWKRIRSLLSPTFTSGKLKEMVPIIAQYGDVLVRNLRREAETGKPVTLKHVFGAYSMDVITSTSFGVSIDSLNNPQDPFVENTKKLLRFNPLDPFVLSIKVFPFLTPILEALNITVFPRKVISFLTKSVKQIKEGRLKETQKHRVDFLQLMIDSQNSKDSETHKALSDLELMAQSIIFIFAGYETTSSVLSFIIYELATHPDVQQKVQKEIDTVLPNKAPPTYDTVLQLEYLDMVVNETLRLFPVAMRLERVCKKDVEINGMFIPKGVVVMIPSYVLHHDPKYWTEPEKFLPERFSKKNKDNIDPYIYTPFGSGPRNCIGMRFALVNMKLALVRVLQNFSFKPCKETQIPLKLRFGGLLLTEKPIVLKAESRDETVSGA

For `CCCOC(=O)c1cc(O)c(O)c(O)c1`, the compound was classed as inactive in assay [1], in [2], in [3], in [4], in [5] and in assay [8]. The result in assay [9], in assay [13], in [14], in assay [15], in [16] and in assay [17] was inactive. The AC50 in [6] was 0.674 µM (active); in [7], 0.793 µM (active); in assay [10], 21.6 µM (active); in assay [11], 6.67 µM (active); in assay [12], 1.14 µM (active); in [18] it was 30.1 µM (active).
Take `CCCCCCCCCC(=O)O`: the outcome in [1], in assay [2], in assay [3], in [4], in assay [6] and in [7] was inactive. Besides, the outcome in [8], in assay [9], in [11], in assay [12], in assay [13] and in assay [14] was inactive. Moreover, the compound was classed as inactive in assay [15], in assay [19], in assay [16], in assay [17] and in assay [18].
Consider `CC(C)(C)c1csc(-c2cc3cc(OCc4ccccc4CC(=O)O)ccc3o2)n1`, for which the outcome in [1], in assay [4] and in [14] was inactive. Moreover, the half-maximal activity concentration (AC50) in [2] is 75.7 µM (active); in assay [3], 77.7 µM (active); in assay [6], 23.3 µM (active); in assay [7], 33.5 µM (active); in assay [8] it was 25.5 µM (active); in assay [9], 12.5 µM (active). Moreover, the half-maximal activity concentration (AC50) in [10] was 16.8 µM (active); in assay [11], 23.2 µM (active); in assay [12], 76.1 µM (active); in [13], 22.7 µM (active); in assay [15], 89.5 µM (active); in assay [19], 82.3 µM (active). For the same compound, the AC50 in assay [17] is 81.3 µM (active); in assay [18], 32.6 µM (active).
